Experimental findings from PubChem BioAssay (NCI) are described below.

Common to all, as to test: NCI-60 one-dose screen, 48 h (100 = growth as untreated, 0 = no growth, -100 = all killed)
Holding throughout (conditions): 10 µM unless noted

The subject of test [1] is HCT-15 colon.
The test system of test [2] is HT29 colon.
Test [3] concerns SNB-75 CNS.
Test [4] deals with SNB-19 CNS.
The subject of test [5] is U251 CNS.
The test system of test [6] is PC-3 prostate.
Test [7] relates to SK-MEL-5 melanoma.
Test [8] relates to UACC-62 melanoma.
The subject of test [9] is LOX IMVI melanoma.
For test [10], the system named is SK-MEL-28 melanoma.

Each structure is given as a SMILES string. Compounds without any hit were thinned out: in the full panel of roughly 83,000, 20% have a hit.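 Assay: single dose, 48 h. Readout: percent growth (0 = no net growth; negative = cell death). Active: <10.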 A number with no mark means an inactive call. Calls of active or inactive are those of the source.

Turning to `Oc1ccc(CSc2nnc(-c3ccc(Cl)cc3)n2-c2ccccc2)c2cccnc12`, the growth in test [1] is 14.4%; in [2], 92.7%; in test [3], 16.6%; in test [4], 13.3%; in test [5], 3.32% (active); in test [6] it was 19.1%. Also, the growth in test [7] was 5.67% (active); in test [8], 9.41% (active); in [9], 29.5%; in test [10], 42.4%.
Turning to `CCn1c2ccccc2c2cc(-n3nncc3-c3ccccc3)ccc21`, the growth in test [1] was 8.42% (active); in [2], 2.01% (active); in test [3], 27.4%; in test [4], 24.1%; in [5], 25.1%; in [6], 29.1%. Moreover, the growth in test [7] is -11.7% (active); in test [8], 35.5%; in test [9], -29.5% (active); in test [10], 66.4%.
Regarding `Nc1cc(-c2c[nH]c3ccc(Br)cc23)nc2cc(-c3c[nH]c4ccc(Br)cc34)nn12`, the growth in [1] is 2.64% (active); in test [2] it was -33.8% (active); in test [3], 41.9%; in test [4], 41.2%; in test [5], -47.8% (active); in [6], 14.5%. In addition, the growth in test [7] was 36.7%; in test [8] it was 11.6%; in test [9], -52.8% (active); in test [10], 49.9%.
On to `C#Cc1ccc(C(=O)NCc2ccc(/C=C/C(=O)c3nccn3C)cc2)cc1`, for which the growth in test [1] was 2.77% (active); in test [2], 8.87% (active); in test [3] it was 67.3%; in [4], 16.9%; in test [5], 17.3%; in [6], 30.7%. Moreover, the growth in test [7] was 38.8%; in [8], 21%; in test [9] it was -74.8% (active); in [10], 48.8%.
As to `N=c1c2cc(-c3ccccc3)oc2ncn1/N=C/c1ccc(Br)cc1`, the growth in test [1] was 57.9%; in test [2], 102%; in test [3] it was 58%; in [4], 74.9%; in test [5] it was 45.9%; in test [6], 75.3%. Besides, the growth in test [7] was 97.1%; in test [8], 90.4%; in [9], 45.3%; in [10], 77.8%.
Regarding `CC(=O)c1ccc(Nc2nc(SCC(C)C)nc(-c3ccc(F)cc3)c2C#N)cc1`, the growth in test [1] was 104%; in test [2], 107%; in [3] it was 125%; in test [4] it was 112%; in test [5], 104%; in test [6], 108%. In addition, the growth in [7] was 101%; in [8] it was 108%; in [9] it was 112%; in [10], 108%.
For the compound `NC(N)=Nc1ccc(Oc2cccc(Nc3ccc(Br)c(C(F)(F)F)c3)c2)cn1`, the growth in test [1] was -68.3% (active); in test [2], -48.5% (active); in test [3] it was 9.31% (active); in test [4], -83.5% (active); in test [5], -79.6% (active); in test [6], -92% (active). The growth in [7] was 16.9%; in test [8], -76.9% (active); in [9], -87.6% (active); in test [10] it was -32.1% (active).
For `CCCCCc1ccc(S(=O)(=O)Nc2cccc(-c3csc(NC(=O)CCCCCN4CCN(C)CC4)n3)c2)cc1`, the growth is -7.05% (active) in test [1]; 7.36% (active) in [2]; 85.9% in test [3]; 72.3% in test [4]; 26.2% in test [5]; 50.3% in [6]. For the same compound, the growth was -66.8% (active) in test [7], 63.2% in [8], -83.8% (active) in test [9] and -18.9% (active) in test [10].
Regarding `NC(=O)c1c(NC(=O)c2ccc(F)cc2F)sc2c1CCC(=O)C2`, the growth was 11.8% in [1]; 59.8% in test [2]; 66.8% in [3]; 59.3% in [4]; 32.4% in test [5]; 16.3% in [6]. The growth in test [7] was 64.6%; in [8], 22.6%; in [9], 22.6%; in test [10], 37%.
Take `CC(C)c1ccc(NCc2cn(-c3ccc(C(=O)O)cc3)nc2-c2cc(C(F)(F)F)cc(C(F)(F)F)c2)cc1`: the growth is 73.7% in test [1]; 80.9% in test [2]; 89% in test [3]; 83.8% in test [4]; 86.2% in [5]; 70.4% in [6]. The growth is 96% in test [7], 81.9% in test [8], 91.9% in test [9] and 93.3% in test [10].
Consider `COc1ccc(-n2c(SCc3n[nH]c(=S)o3)nc3ccc(Cl)cc3c2=O)cc1`, for which the growth in test [1] was 93.6%; in test [2], 105%; in test [3], 95.5%; in [4] it was 92.9%; in test [5], 104%; in test [6] it was 101%. In addition, the growth in [7] was 93.5%; in test [8] it was 92%; in test [9], 101%; in test [10], 95.1%.
`O=C(CN1CCN(c2cc(=O)n(-c3ccccc3)c3ccccc23)CC1)Nc1nc(-c2ccc(Cl)cc2)cs1`: the growth in [1] was 39.7%; in test [2], 63.8%; in test [3], 67.5%; in test [4], 64%; in test [5], 63.8%; in test [6] it was 35%. The growth in test [7] was 5.1% (active); in test [8], 61.5%; in test [9] it was 58.4%; in test [10] it was 69.2%.
As for `CN1CCN(Cc2ccc(NC(=O)c3cncc(C#Cc4cnn5cccnc45)c3)cc2C(F)(F)F)CC1`, the growth was 4.11% (active) in test [1]; 17.5% in test [2]; 62.4% in test [3]; 29% in test [4]; 36.2% in test [5]; 30.8% in test [6]. Also, the growth was 17.7% in test [7], 23.8% in test [8], -33.3% (active) in test [9] and 12.1% in test [10].
As for `N/C(=N\C(N)=N\c1nc2ccccc2s1)c1cccc(F)c1`, the growth in test [1] is 94.6% [5 µM]; in [2], 111% [5 µM]; in test [3], 89.2% [5 µM]; in [4] it was 96% [5 µM]; in test [5], 94.1% [5 µM]; in test [6], 75.5% [5 µM]. Moreover, the growth in test [7] was 98.2% [5 µM]; in test [8], 89.1% [5 µM]; in test [9], 83.2% [5 µM]; in test [10], 108% [5 µM].
For the compound `CCCSc1nc(Nc2ccc(/C(C)=N\NC(N)=S)cc2)c(C#N)c(-c2ccccc2)n1`, the growth in test [1] was 66%; in test [2], 60.3%; in test [3], 141%; in test [4] it was 83.1%; in test [5] it was 73.1%; in [6] it was 79.9%. The growth is 80.2% in [7], 97.1% in [8], 46.1% in test [9] and 84.6% in test [10].
As to `CCN1CCN(C(=O)[C@]23CCC(C)(C)C[C@H]2C2=CC[C@@H]4[C@@]5(C)Cc6c([nH]c7ccccc67)C(C)(C)[C@@H]5CC[C@@]4(C)[C@]2(C)CC3)CC1`, the growth in test [1] was 79.6%; in test [2], 88.3%; in test [3] it was 87.3%; in test [4] it was 91.9%; in test [5] it was 83.1%; in test [6], 75.3%. In addition, the growth was 97.3% in test [7], 94.8% in test [8], 76% in test [9] and 95.5% in [10].
For `Cc1cc(-c2ccc(Cl)cc2)n(Cc2nnc(SCC(=O)Nc3ccc(S(N)(=O)=O)cc3)n2-c2ccc([N+](=O)[O-])cc2)n1`, the growth is 68.3% in test [1]; 90.9% in test [2]; 129% in test [3]; 84.6% in test [4]; 88.4% in test [5]; 56.5% in test [6]. Besides, the growth was 95.9% in test [7], 77.4% in test [8], 88.4% in [9] and 97.4% in test [10].
For the compound `NC(=O)c1cccc(-n2ccc3cc(NC(=O)Nc4ccc(N5CCOCC5)c(C(F)(F)F)c4)ccc32)n1`, the growth in [1] is 10.4%; in [2] it was 4.89% (active); in test [3], -24.4% (active); in test [4], 2.44% (active); in [5], 0.717% (active); in [6] it was 5.77% (active). The growth in [7] is -79.6% (active); in test [8], -16.1% (active); in test [9], -10.9% (active); in test [10], -0.669% (active).
With `CCNC(=O)Oc1ccc(/C(=C(/C)c2ccccc2)c2ccc(OCCN3CCCCCC3)cc2)cc1`, the growth in [1] was 3.38% (active); in test [2], -14.2% (active); in [3], -0.681% (active); in test [4] it was 12.7%; in test [5], -44.6% (active); in [6], 13.1%. For the same compound, the growth is -94.7% (active) in [7], 16.5% in test [8], -14.8% (active) in test [9] and -41.8% (active) in [10].
As to `N#C/C(=C\c1ccc(-c2ccc(Cl)cc2Cl)o1)c1ccc(F)cc1`, the growth in test [1] was 94.5%; in [2], 96.4%; in [3], 77.6%; in test [4] it was 96.7%; in test [5] it was 98.5%; in [6], 87.8%. Further, the growth in [7] was 95.7%; in [8], 71.2%; in [9], 87.6%; in [10], 102%.
As for `NC(N)=Nc1ccc(Oc2cccc(Nc3ccc(Cl)c(C(F)(F)F)c3)c2)cc1`, the growth in test [1] is 79.5%; in [2] it was 49%; in test [3], 47.4%; in test [4], 24.8%; in [5] it was -27.6% (active); in test [6], 28.3%. Moreover, the growth is 43.9% in test [7], 40.1% in test [8], -62.4% (active) in test [9] and 67.7% in test [10].
Take `CCCCc1nc(/C=N/Nc2nc(Nc3ccccc3)nc(Nc3ccc(S(N)(=O)=O)cc3)n2)c(Cl)[nH]1`: the growth in test [1] was 103%; in test [2] it was 102%; in test [3] it was 112%; in [4], 30.7%; in test [5] it was -1.83% (active); in test [6] it was 83%. Besides, the growth is 75.2% in test [7], 72.8% in test [8], 41.1% in [9] and 71% in test [10].
With `C#C[C@]1(O)CC[C@H]2[C@@H]3CC=C4c5sc(-c6ccc7c(c6)OCO7)nc5CC[C@]4(C)[C@H]3CC[C@@]21C`, the growth is 10.5% in [1]; 8.04% (active) in test [2]; -3.43% (active) in test [3]; 15.5% in test [4]; -24.5% (active) in test [5]; -23.7% (active) in test [6]. Also, the growth is 50.5% in test [7], -35.5% (active) in test [8], -40.1% (active) in test [9] and -39.7% (active) in test [10].
`N#Cc1cn(Cc2ccc(Cl)cc2Cl)c(C(=O)c2ccc(Br)cc2)c1N`: the growth is 94.6% in test [1]; 102% in test [2]; 89.6% in test [3]; 69.5% in [4]; 86.1% in [5]; 86.9% in [6]. The growth in [7] was 97.5%; in [8], 82.8%; in test [9], 90.1%; in test [10], 99%.
